Tau ThT inhib – inhibitors of human tau fibril formation, thioflavin T binding; recombinant tau K18 P301L, heparin-induced fibrillization, ThT fluorescence; AID 1460; Potency, µM (titrated, usually from 57.4 µM), inactives show at the top dose activity, negative = inhibition, actives largely listed as inhibitors; 270,000 tested, 2.1% active; P10636; further: potency means the concentration at half of the fitted maximal effect; nearly all actives have a fitted effect of over 55% in size
Target sequence (P10636 561-689 P618L limits assumed): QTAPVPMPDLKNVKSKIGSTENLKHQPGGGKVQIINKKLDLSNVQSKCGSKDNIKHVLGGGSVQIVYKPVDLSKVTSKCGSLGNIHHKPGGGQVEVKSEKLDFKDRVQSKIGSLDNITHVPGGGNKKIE
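Recombinant human tau K18 fragment […] carrying P301L, 15 uM unlabeled plus 0.24 uM Alexa 594-labeled, was fibrillized with 20 uM heparin in 100 mM sodium acetate pH 7 for 6 hr at 37 C; 30 uM ThT fluorescence read after 1 hr.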
Sfp inh – blocks B. subtilis Sfp PPTase activity; Q9F4F7; Biochemical Sfp PPTase activity, qHTS; Potency, µM, without a hit: largest response in the series, negative = inhibition, actives largely listed as inhibitors; 310,000 tested, 3.5% active;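 further: the enzyme is Sfp with the accession as filed and its product quenches rhodamine fluorescence; potency means the concentration at half of the fitted maximal effect; 0% = enzyme reaction without inhibitor and -100% = no enzyme wells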
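Buffer: 50 mM Hepes-Na pH 7.6, 10 mM MgCl2, 0.01% Nonidet P-40, 0.01% BSA. Enzyme 15 nM, pre-exposed to compound 15 min; substrates then added and fluorescence change tracked over 30 min.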
Coupling enz – counter-screen for Giardia aldolase inhibitors: coupling enzyme system; coupling enzyme system counterscreen, AmpLite Red fluorescence; 290,000 tested, 0.67% active; activity change, negative = inhibition, % at 58.2 µM, hits read low; AID 2472; in the data active means activity change below about -30%
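Final compound at 57.5 uM, incubated 10 min at RT with coupling enzyme reagent (glyceraldehyde-3-phosphate), then 20 min with substrate and AmpLite Red detection. Fluorescence read at 525/598 nm; tests interference with the coupling assay, not aldolase inhibition.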
Tau FP inhib – blocks human tau fibril formation measured by polarization | P10636 | K18 P301L tau heparin fibrillization, Alexa594 FP, 6 h | Potency, µM (top dose mostly 57.7 µM), inactives show at the top dose activity, negative = inhibition, usual class: inhibitors | 280,000 tested, 0.39% active | AID 1468; further: potency means the concentration at half of the fitted maximal effect; nearly all actives have a fitted effect of over 55% in size
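FP of Alexa 594-tau after heparin (20 uM) induction. Substrate: human K18 P301L, 15 uM unlabeled, 0.24 uM labeled. Buffer 100 mM sodium acetate pH 7. 6 hr, 37 C.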
Tau fluor counter – counter-screen for tau fibril formation inhibitors; tau K18 P301L (four-repeat tau fragment) Alexa594 fluorescence, heparin fibrillization; Potency, µM (titrated, usually from 57.7 µM), inactives show at the highest dose activity change, negative = decrease; 280,000 tested, 0.93% active; further: potency means the concentration at half of the fitted maximal effect; nearly all actives have a fitted effect of over 55% in size
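Human K18 P301L tau (15 uM unlabeled plus 0.24 uM Alexa 594-labeled, final) in 100 mM sodium acetate pH 7 was mixed with compound and 20 uM heparin and incubated 6 hr at 37 C.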
The depositor's hits bear a star; ! = not confirmed by another sample; [ ] = remark or other dose. Most compounds without a hit are left out; they make up all but 5.2% or so of the library. Unless noted, the call rests on the fitted dose curve; in most records, active means well fitted curve in the direction sought with a large enough effect; inconclusive means small, poorly fitted or top-dose-only effect, or another doubt; inactive means no such curve, though single readings can be large; an effect the other way counts as inactive or inconclusive. Unless noted, on the % scale 0 is the no-effect control and ±100 the full control effect.

Screening O=C1c2c(O)ccc(O)c2C(=O)c2c(NCCNCCO)ccc(NCCNCCO)c21 returned Tau ThT inhib 8.91µM*, Sfp inh -57.8%, Coupling enz -19.9, Tau FP inhib inconclusive and Tau fluor counter 3.16µM*[quencher].
`Cn1c(=O)c2sccc2n2c(CCCC(=O)NCc3ccccc3)nnc12` gave Tau ThT inhib -1.8%, Tau FP inhib 6.9% and Tau fluor counter 6.7%.
`CC1=CSC2=NC(=O)/C(=C\c3cccn3-c3ccccc3)C(=N)N12` gave Tau ThT inhib 11.7%, Sfp inh 10µM*, Coupling enz 1.0, Tau FP inhib -1.9% and Tau fluor counter 3.0%.
Screening CCCCCCCCCCCCCCCCC(C(=O)O)C(O)(CC(=O)O)C(=O)O (stereo not drawn) returned Sfp inh -17.3%.
CCOc1ccc(N2CSC(=S)N(c3ccc(OCC)cc3)C2)cc1 was read as Tau ThT inhib inconclusive, Sfp inh 35.5µM*, Coupling enz 1.0, Tau FP inhib -2.1% and Tau fluor counter -11.8%.
O=C(C1=C[C@@H]2[C@H]3C(=O)N(c4ccc(Cl)cc4)C(=O)[C@H]3[C@@H](C(=O)c3ccc(Cl)cc3)N2C=C1)c1ccccc1 was read as Tau ThT inhib 14.1µM*, Sfp inh -3.0%, Coupling enz -1.2, Tau FP inhib -19.4% and Tau fluor counter inconclusive.
COc1ccc(C)cc1-n1nnc(C(=O)Nc2cccc(SC)c2)c1C was read as Tau ThT inhib -1.3%, Tau FP inhib 7.4% and Tau fluor counter -2.9%.
For COc1ccccc1NC(=S)N(Cc1ccc(C)cc1)Cc1ccccn1 the results were Tau ThT inhib -4.1%, Sfp inh 44.7µM*, Coupling enz -8.3, Tau FP inhib 6.1% and Tau fluor counter -13.1%.
For O=C(/C=C/c1ccc(O)cc1)c1ccc(NC2=C(N3CCCCC3)C(=O)c3ccccc3C2=O)cc1 the results were Tau ThT inhib 7.94µM*, Sfp inh inconclusive, Coupling enz -45.7*, Tau FP inhib inconclusive and Tau fluor counter 12.6µM*[quencher].
For COc1ccc(C)cc1NC(=O)CC1NCCNC1=O (stereo not drawn) the results were Tau ThT inhib 2.8%, Tau FP inhib -1.2% and Tau fluor counter 2.3%.
Screening CCCCC1=CC2=CC(=O)C(C)(OC(=O)CC)C(=O)C2=CN1C1CCCC1 (stereo not drawn) returned Tau ThT inhib -6.6%[11.5 µM], Sfp inh 25.3%, Coupling enz -32.9*!, Tau FP inhib 1.9%[11.6 µM] and Tau fluor counter -5.5%[11.6 µM].
For O=C(NC(=S)NNC(=O)c1ccccc1[N+](=O)[O-])c1ccc(Br)cc1 the results were Sfp inh 79.4µM* and Coupling enz 1.1.
`Cc1nn(Cc2ccc(Cl)c(Cl)c2)c(C)c1NC(=O)c1cc(-c2ccco2)on1` gave Tau ThT inhib -12.5%, Sfp inh 44.7µM*, Coupling enz 0.3, Tau FP inhib -1.2% and Tau fluor counter -7.6%.
`CC1CCC/C(=C\Nc2ccc(C(=O)O)c(O)c2)C1=O` (stereo not drawn) gave Tau ThT inhib -13.7%, Sfp inh 50.1µM*, Coupling enz -1.1, Tau FP inhib 7.3% and Tau fluor counter -6.4%.
COc1ccc(OC)c(-n2c(CN3CCC(C(N)=O)CC3)nc3ccccc3c2=O)c1 was read as Tau ThT inhib 11.6%, Sfp inh 35.5µM*, Coupling enz -10.9, Tau FP inhib -0.9% and Tau fluor counter 7.7%.
For O=C(Cn1nc(CNc2ccc(Br)cc2)[n+]2c1CCCCC2)c1ccc([N+](=O)[O-])cc1 the results were Tau ThT inhib inconclusive, Sfp inh 56.2µM*, Coupling enz -4.0, Tau FP inhib 6.3% and Tau fluor counter -21.6%.
`Cc1cccc(-n2c(SCC(=O)Nc3ccccc3C)nc3c(oc4ccccc43)c2=O)c1` gave Tau ThT inhib -0.4%, Tau FP inhib -12.3% and Tau fluor counter -14.7%.
Screening O=C(OCC(=O)N1CCN(C(=O)c2ccco2)CC1)c1cc(-c2ccco2)nc2ccccc12 returned Tau ThT inhib inconclusive, Sfp inh -103.3%, Coupling enz -0.5, Tau FP inhib 3.6% and Tau fluor counter -13.9%.
For CC(C)(C)NC[C@H](O)COc1cccc2c1C[C@@H](O)[C@@H](O)C2 the results were Sfp inh 18.9% and Coupling enz 1.4.
CC1CCC(NC(=O)c2ccc(CS(=O)(=O)c3cccc(C(F)(F)F)c3)o2)CC1 (stereo not drawn) was read as Tau ThT inhib 4.9%, Tau FP inhib 9.8% and Tau fluor counter -10.1%.
`Cn1cc(CNCc2cn[nH]c2-c2ccc(F)cc2)c(-c2ccc3c(c2)OCCO3)n1` gave Tau ThT inhib -6.6%, Sfp inh 8.2%, Coupling enz 1.8, Tau FP inhib -6.0% and Tau fluor counter -7.9%.
`O=C(O)c1ccc(NS(=O)(=O)c2ccc3c(c2)C2C=CCC2C(c2ccccc2F)N3)cc1` (stereo not drawn) gave Tau ThT inhib 31.6µM*, Sfp inh 10µM*, Coupling enz -0.9, Tau FP inhib inconclusive and Tau fluor counter inconclusive.
NS(=O)(=O)c1ccc(N=Nc2c(=O)[nH]n3c(=O)c4c([nH]c23)CCCC4)cc1 was read as Tau ThT inhib 7.94µM*, Sfp inh 7.0%, Coupling enz 11.1, Tau FP inhib 5.4% and Tau fluor counter -28.8%.
Cc1csc2nc(-c3cccc(NC(=O)c4cccc(F)c4)c3)cn12 was read as Tau ThT inhib 8.2%, Tau FP inhib -16.5% and Tau fluor counter inconclusive.
For COc1ccc2nc3ccccc3nc2c1NC(=O)c1ccc(Cl)cc1Cl the results were Tau ThT inhib 2.3%, Sfp inh 10.5%, Coupling enz -33.3*, Tau FP inhib -2.2% and Tau fluor counter -15.2%.
For C(=N\Nc1ccccc1)/c1ccc(N2CCOCC2)cc1 the results were Tau ThT inhib 35.5µM*, Sfp inh -1.5%, Coupling enz 0.7, Tau FP inhib 12.0% and Tau fluor counter inconclusive.
`COC(=O)c1ccccc1-c1ccc(C(c2c(C)[nH][nH]c2=O)c2c(C)[nH][nH]c2=O)o1` gave Tau ThT inhib -2.8%, Sfp inh 6.0%, Coupling enz -0.6, Tau FP inhib -5.1% and Tau fluor counter -11.7%.
Screening COC(=O)c1sc2cccc(F)c2c1S(=O)(=O)N1CCN(c2ccc(F)cc2)CC1 returned Tau ThT inhib -3.0%, Tau FP inhib -9.9% and Tau fluor counter inconclusive.
`Cc1cccc(NC(=O)c2sc3nc(-c4ccccc4)cn3c2C)c1C` gave Tau ThT inhib inconclusive, Tau FP inhib -12.8% and Tau fluor counter -2.2%.
For COc1cc(C(=O)NCC(c2ccco2)S(=O)(=O)c2cccs2)cc(OC)c1OC (stereo not drawn) the results were Tau ThT inhib -7.4%, Tau FP inhib -4.4% and Tau fluor counter -5.2%.
Screening C[C@@H](c1ccccc1)N1C(=O)[C@H]2[C@H]3[C@H](O)[C@H](O)C/C(=N/NC(=O)OCc4ccccc4)[C@@H]3CC[C@@H]2C1=O returned Tau ThT inhib -5.5%[11.5 µM], Sfp inh -4.6%, Coupling enz 0.0, Tau FP inhib 1.6%[11.6 µM] and Tau fluor counter -5.3%[11.6 µM].
`COc1ccccc1CCNC(=O)C(C)Sc1nc(-c2ccccc2)cc(C(F)(F)F)n1` (stereo not drawn) gave Tau ThT inhib -2.7%, Tau FP inhib -2.4% and Tau fluor counter -7.3%.
